Compound activity deposited in PubChem by National Center for Advancing Translational Sciences (NCATS).
The list is not random: actives were taken first. Their share in the collection is about 2.4%.
Pol iota inh = blocks human DNA polymerase iota activity. Pol iota fluorescent replication assay, 10 min. Potency, µM (highest dose often 115 µM), actives largely listed as inhibitors. 390,000 tested, 1% active. AID 588590
Target sequence (Q9UNA4 whole entry, looked up): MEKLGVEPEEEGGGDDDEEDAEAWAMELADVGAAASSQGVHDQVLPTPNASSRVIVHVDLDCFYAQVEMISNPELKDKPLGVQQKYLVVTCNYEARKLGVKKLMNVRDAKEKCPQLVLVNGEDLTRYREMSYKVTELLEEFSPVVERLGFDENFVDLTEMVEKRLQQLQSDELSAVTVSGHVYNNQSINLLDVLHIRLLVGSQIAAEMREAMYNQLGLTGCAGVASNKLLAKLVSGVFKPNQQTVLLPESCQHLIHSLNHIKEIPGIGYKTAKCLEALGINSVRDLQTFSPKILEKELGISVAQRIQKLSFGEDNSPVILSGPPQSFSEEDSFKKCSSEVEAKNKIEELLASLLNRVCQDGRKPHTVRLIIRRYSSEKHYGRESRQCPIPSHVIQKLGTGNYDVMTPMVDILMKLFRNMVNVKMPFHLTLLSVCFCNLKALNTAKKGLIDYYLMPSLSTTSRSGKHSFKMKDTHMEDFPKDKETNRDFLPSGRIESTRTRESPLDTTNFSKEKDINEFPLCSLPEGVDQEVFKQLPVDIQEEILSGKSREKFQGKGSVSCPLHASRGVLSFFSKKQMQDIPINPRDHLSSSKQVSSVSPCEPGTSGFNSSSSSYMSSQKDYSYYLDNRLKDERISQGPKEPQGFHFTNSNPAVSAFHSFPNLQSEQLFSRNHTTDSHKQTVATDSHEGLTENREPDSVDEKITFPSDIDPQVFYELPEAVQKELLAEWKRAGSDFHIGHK
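Fluorescent replication assay read twice, at 0 min and 10 min after adding 50 nM (final) substrate. Enzyme (10 nM) and compounds were first incubated 15 min at room temperature; enzyme-free buffer wells were negative controls.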
TDP1 inh = inhibitors of human tyrosyl-DNA phosphodiesterase TDP1 | Q9NUW8 | recombinant TDP1, AlphaScreen DNA substrate cleavage | Potency, µM (doses to about 130 µM), hits mostly inhibitors | 350,000 tested, 0.28% active; note: nearly all actives have a fitted effect of over 40% in size
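Enzyme-compound mixtures sat 15 min at room temperature, followed by a 5 min reaction with 15 nM final substrate and 10 min with AlphaScreen beads. Recombinant human Tdp1 was used at 1 nM final.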
Pol kappa inh-1 = inhibitors of human DNA polymerase kappa. 400,000 tested, 0.53% active. Potency, µM (top dose mostly 107 µM), usual class: inhibitors. AID 588579. purified Pol kappa, fluorescent DNA synthesis assay, 10 min
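Activity was followed as the change in fluorescence between reads at 0 and 10 min after starting the reaction with 50 nM substrate. Beforehand, 10 nM polymerase had been preincubated with compound for 15 min at room temperature.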
Pol beta inh = DNA polymerase beta (human) inhibition. Pol beta primer extension/strand displacement, fluorescence kinetic. Potency, µM (highest dose often 114 µM), most hits filed as inhibitors. 340,000 tested, 1.3% active. AID 485314
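Pol beta (10 nM) and compounds were preincubated 15 min at room temperature, then 50 nM substrate (final) started primer extension/strand displacement. Reads were taken at 0 and 10 min; concentration-response data were fitted to a four-parameter Hill equation.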
Pol eta inh-1 = inhibitors of human DNA polymerase eta; Potency, µM (top dose mostly 114 µM), actives largely listed as inhibitors; 390,000 tested, 1.2% active; recombinant Pol eta, fluorescent DNA replication assay; Q9Y253
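Fluorescent replication assay: 50 nM final substrate added after a 15 min room-temperature compound preincubation with 10 nM enzyme. Signal taken at 0 min and again at 10 min.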
GALK confirm = confirmation of human galactokinase (GALK) inhibitors | shares compounds with Pol eta inh-1 | 150 tested, 70% active | Potency, µM (titrated, usually from 115 µM), usual class: inhibitors | purified GALK, Kinase-Glo ATP depletion luminescence
GALK redox cs = counter-screen for GALK inhibitors: redox cycling H2O2 generation; Phenol red-HRP H2O2 redox cycling, absorbance 600 nm; AID 2035; shares compounds with Pol eta inh-1; 150 tested, 40% active; Potency, µM (top dose mostly 115 µM), most hits filed as inhibitors
HEK293 tox = counter-screen for GALK inhibitors: HEK293 cell cytotoxicity; shares compounds with Pol eta inh-1; HEK-293 viability, ATP luminescence (CellTiter-Glo), 24/48 h; Potency, µM (top dose mostly 46.1 µM), usual class: inhibitors; 170 tested, 10% active; AID 2547
Pol kappa inh-2 = confirmation of human DNA polymerase kappa inhibitors; purified Pol-kappa, fluorescent strand-displacement substrate; shares compounds with Pol eta inh-1; 920 tested, 76% active; Potency, µM, actives largely listed as inhibitors
Pol eta inh-2 = confirmation of human DNA polymerase eta inhibitors | 2,600 tested, 64% active | Pol eta primer extension, TAMRA/BHQ fluorescence, 10 min | shares compounds with Pol eta inh-1 | Potency, µM, usual class: inhibitors
Each line names hits and unclear results; the compound was inactive in the other large screens (follow-up assays come after a bar, where shown). Calls come from the whole dose curve; as a rule, active = well fitted curve in the direction sought with a large enough effect; inconclusive = small, poorly fitted or top-dose-only effect, or another doubt; inactive = no such curve, though single readings can be large; an effect the other way counts as inactive or inconclusive.

Cc1ccc(C(=O)NNC(=O)c2ccc3ccccc3c2)cc1	none (no result: TDP1 inh, Pol beta inh)
N=C1/C(=C/c2cccs2)C(=O)N=C2SN=C(SCc3ccccc3)N12	Pol iota inh inconclusive, Pol beta inh inconclusive, Pol eta inh-1 25.1µM | GALK confirm 42.1µM | GALK redox cs inactive | HEK293 tox inactive
COC(=O)Cc1c(C)c2cc3c(c(C)c2oc1=O)OCN(CCc1ccccc1F)C3	none
Cc1cc(C)nc(N/N=C/c2sccc2C)n1	none
COC(=O)c1ccc(COc2ccc(/C=N/Nc3nc(C)cc(=O)[nH]3)cc2)cc1	Pol iota inh inconclusive, Pol beta inh 20µM, Pol eta inh-1 89µM | Pol kappa inh-2 inconclusive
Cc1cccc(NC2=C/C(=N/S(=O)(=O)c3cccs3)c3ccccc3C2=O)c1	none
COc1ccc(N=C2NC(=O)/C(=C\C=C\c3ccco3)S2)cc1	Pol iota inh inconclusive, Pol kappa inh-1 inconclusive, Pol beta inh 10µM, Pol eta inh-1 40µM | Pol eta inh-2 inconclusive
O=C(O)c1ccc(/C=C2\COc3ccccc3C2=O)cc1	Pol iota inh inconclusive, Pol eta inh-1 inconclusive | Pol eta inh-2 inconclusive
CCC(=O)c1ccc(CCCCCC(=O)O)s1	Pol iota inh inconclusive, TDP1 inh 17.8µM, Pol kappa inh-1 inconclusive, Pol beta inh 35.5µM, Pol eta inh-1 8.91µM | Pol eta inh-2 37.9
O=C1/C(=C\c2cccc([N+](=O)[O-])c2O)SC(=S)N1Cc1ccccc1	Pol iota inh inconclusive, Pol beta inh 35µM, Pol eta inh-1 79µM (no result: TDP1 inh) | Pol eta inh-2 inconclusive
CC(=O)Nc1nonc1-c1nc2ccccc2n1Cc1ccccc1Br	Pol beta inh inconclusive (no result: Pol eta inh-1)
COc1ccc(C(=O)N2CCc3cc(OC)c(OC)cc3C2COc2ccc3c(C)cc(=O)oc3c2)c(OC)c1 (stereo not drawn)	none
Cn1cc(S(=O)(=O)N2CCCC2)cc1C(=O)O	Pol iota inh inconclusive, Pol eta inh-1 22.4µM (no result: TDP1 inh, Pol beta inh) | Pol kappa inh-2 inconclusive
COc1cc(Br)cc2cc(C(=O)N3CCN(C(=O)c4ccco4)CC3)c(=O)oc12	Pol iota inh 32µM, Pol kappa inh-1 inconclusive, Pol eta inh-1 79µM | Pol eta inh-2 85
CCCN1C(=O)c2[nH]nc(-c3ccccc3O)c2C1c1cccc(OCc2ccccc2)c1 (stereo not drawn)	none
O=C1NC(=S)S/C1=C\c1ccc(SCc2ccccc2)o1	Pol iota inh 7.9µM, Pol kappa inh-1 25µM, Pol beta inh 14µM, Pol eta inh-1 18µM | Pol eta inh-2 inconclusive
O=C(CCS(=O)(=O)c1ccc(Br)cc1)Nc1cc(F)ccc1F	Pol kappa inh-1 inconclusive, Pol beta inh 18µM, Pol eta inh-1 inconclusive | Pol kappa inh-2 42
COc1cc(/C=C/C(=O)O)cc(S(=O)(=O)NCCCO)c1OC	none
Cc1ccc(-c2ccc(CCC(=O)O)n2Cc2ccco2)cc1	Pol iota inh inconclusive, Pol beta inh inconclusive, Pol eta inh-1 22µM | Pol eta inh-2 inconclusive
Cc1ccc(S(=O)(=O)/N=C2/NC(=O)/C(=C/c3ccc(Br)o3)S2)cc1	Pol iota inh inconclusive, Pol kappa inh-1 inconclusive, Pol beta inh inconclusive, Pol eta inh-1 22µM (no result: TDP1 inh) | Pol eta inh-2 inconclusive
COc1ccc(NC(=O)CN(c2ccccc2)S(=O)(=O)N(C)C)cc1Cl	none
COC1=CC(=O)C=C(OC)C1=O	Pol iota inh inconclusive (no result: Pol beta inh)
Cc1ccc(S(=O)(=O)NN2C(=O)/C(=C\c3ccc(Cl)cc3)SC2=S)cc1	Pol iota inh inconclusive, Pol eta inh-1 40µM (no result: TDP1 inh) | Pol eta inh-2 24
COc1cc2c(cc1OC)C1O[C@](c3ccsc3)(C2)OC2=C1C(=O)CC(C)(C)C2	none (no result: Pol iota inh, TDP1 inh, Pol kappa inh-1, Pol eta inh-1)
COc1ccc(N(CC(=O)NCc2ccco2)S(=O)(=O)c2ccc(C)cc2)cc1OC	none
COc1cc(/C=N/Nc2ccc(C(=O)O)cc2)cc(OC)c1OC	none
COc1cc(OC)c(OC)cc1/C=N/NC(=O)c1cc(-c2cccn2C)n[nH]1	none
CCC(=O)N1CCc2cc(Br)cc(S(=O)(=O)CCC(=O)N(C)c3cccc(C)c3)c21	TDP1 inh inconclusive, Pol beta inh 45µM, Pol eta inh-1 35µM | Pol eta inh-2 85
COc1cccc2cc(C(=O)N3CCN(C(=O)c4ccco4)CC3)c(=O)oc12	none
O=C(/C=C/c1ccccc1O)c1ccccc1	Pol iota inh inconclusive (no result: TDP1 inh, Pol beta inh)
COc1ccc(C2Nc3ccccc3C(=O)N2Cc2ccccc2C(F)(F)F)cc1COc1ccc(NC(C)=O)cc1 (stereo not drawn)	none (no result: Pol iota inh, Pol kappa inh-1, Pol beta inh, Pol eta inh-1)
CCC1=NN2C(=N)/C(=C\c3ccc(OCCOc4ccc(NC(C)=O)cc4)cc3)C(=O)N=C2S1	Pol eta inh-1 inconclusive (no result: TDP1 inh)
N#Cc1cc(C(=O)c2cc(F)ccc2O)cn(-c2nccs2)c1=O	Pol iota inh inconclusive, Pol kappa inh-1 inconclusive, Pol beta inh 18µM, Pol eta inh-1 28µM | Pol eta inh-2 inconclusive
N=C(N)SCc1ncccc1O	Pol iota inh 50µM | Pol eta inh-2 inconclusive
O=C(NN=C1CCN(Cc2ccccc2)CC1)c1ccccc1O	none
CCOc1cc(/C=C2/SC(=S)NC2=O)ccc1OC(=O)c1ccco1	Pol iota inh inconclusive, Pol beta inh inconclusive, Pol eta inh-1 inconclusive | Pol eta inh-2 inconclusive
Cc1c(-n2cc(C(=O)c3cc(F)ccc3O)cc(C#N)c2=O)c(=O)n(-c2ccccc2)n1C	none
CSc1ccc(C2C(C#N)=C(N)Oc3c2ccc(=O)c2c(C)oc(C)c32)cc1 (stereo not drawn)	Pol iota inh inconclusive, Pol kappa inh-1 50µM, Pol beta inh inconclusive, Pol eta inh-1 11µM | Pol eta inh-2 inconclusive
Nc1ccc(Cc2ccc(C=O)cc2)cc1	none (no result: TDP1 inh, Pol beta inh, Pol eta inh-1)
